# Measured values as given in PubChem BioAssay (EPA / NIEHS).
# Results filed as inconclusive are left out. Some structures have more than one record in an assay (separate samples or runs), and their calls can disagree. Activity calls are given as the source filed them. How the source made its calls, unless noted: active means hit-call score of the fitted dose curve at least 0.9, where 1 is the maximum; inconclusive means response in the unintended direction; inactive means score below 0.9.
# How the values were obtained:
# [1] = test system: Sodium/Iodide Symporter (NIS), SLC5A5 (gene 6528); assay: CPHEA_Stoker_NIS_Inhibition_RAIU: CPHEA's Radioactive Iodide Uptake (RAIU) Assay for Sodium/Iodide Symporter (NIS) Inhibition, Stoker and Laws Labs (AID 2283841)
# Procedure, shortened: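 hNIS-HEK293T-EPA cells incubated 2 h at room temperature with compound (0.001–100 uM, 0.5% DMSO) and 329 pM final 125I in HBSS/10 mM HEPES, pH 7.4. Intracellular 125I counted; normalised to DMSO maximal uptake, triplicate, three biological replicates.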
# [2] = test system: frog Estrogen Receptor (ER2), gene 100174814; assay: ATG_frER2_XSP2: Attagene TRANS-FACTORIAL Multi-Species (XSP2) HepG2 Assay for frog Estrogen Receptor (ER2) (AID 2283828)
# Procedure, shortened: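 Induction of reporter mRNA, baseline set by DMSO, is the endpoint. The panel was run in transfected HepG2 cells over 24 h, with 3 nM 6-alpha-fluorotestosterone and 1.5 nM norgestrel present to stimulate androgen receptor.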
# [3] = biological target: Peroxisome proliferator-activated receptor gamma (Homo sapiens) (UniProt P37231); assay: ATG_hPPARg_XSP2: Attagene TRANS-FACTORIAL Multi-Species (XSP2) HepG2 Assay for human Peroxisome Proliferator-activated Receptor gamma (PPARg) (AID 2283829);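 further: actives raise reporter mRNA above DMSO so AC50 reflects PPARg activation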
# Procedure, shortened: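 HepG2 cells transiently transfected with multiplexed GAL4-UAS reporter units for chimeric NR-Gal4 receptors, dosed 24 h. Reporter mRNA quantified by RT-PCR, 6-FAM labeling, HpaI digestion and capillary electrophoresis; gain-of-signal fitted against DMSO baseline.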
# [4] = biological target: mouse Peroxisome Proliferator-activated Receptor gamma (PPARg), Pparg (gene 19016) (UniProt P37238); assay: ATG_mPPARg_XSP2: Attagene TRANS-FACTORIAL Multi-Species (XSP2) HepG2 Assay for mouse Peroxisome Proliferator-activated Receptor gamma (PPARg) (AID 2283830);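 further: hits are gains in reporter mRNA above DMSO so AC50 marks activation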
# Procedure, shortened: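 Multiplexed TRANS reporter readout: after 24 h chemical exposure of transfected HepG2 cells (with 3 nM 6-alpha-fluorotestosterone, 1.5 nM norgestrel present), RNA reverse-transcribed, amplified, 6-FAM-labelled and resolved by capillary electrophoresis; mouse PPARg-Gal4 induction scored against DMSO.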
# [5] = biological target: Nuclear receptor subfamily 1 group I member 2 (Mus musculus) (UniProt O54915); assay: ATG_mPXR_XSP2: Attagene TRANS-FACTORIAL Multi-Species (XSP1) HepG2 Assay for mouse Pregnane X Receptor (PXR) (AID 2283831)
# Procedure, shortened: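 HepG2 cells transiently transfected with GAL4-UAS reporter units expressing chimeric NR-GAL4 proteins; reporter mRNA measured 24 h after dosing by RT-PCR with 6-FAM labelling and capillary electrophoresis, gain of signal relative to DMSO.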
# [6] = biological target: zebrafish Thyroid Hormone Receptor alpha (TRa), thraa (gene 30670) (UniProt Q98867); assay: ATG_zfTRa_XSP2: Attagene TRANS-FACTORIAL Multi-Species (XSP1) HepG2 Assay for zebrafish Thyroid Hormone Receptor alpha (TRa) (AID 2283832);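 further: actives raise zebrafish TRa-Gal4 reporter transcript above DMSO baseline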
# Procedure, shortened: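 Chimeric zebrafish TRa-Gal4 activity read in transfected human HepG2 as GAL4-UAS reporter transcripts, 24 h post-dose, via RT-PCR with labeled primer extension and capillary electrophoresis. Medium also carries 3 nM 6-alpha-fluorotestosterone and 1.5 nM norgestrel; DMSO baseline.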
# [7] = test system: zebrafish Peroxisome Proliferator-activated Receptor gamma (PPARg), gene 557037; assay: ATG_zfPPARg_XSP2: Attagene TRANS-FACTORIAL Multi-Species (XSP2) HepG2 Assay for zebrafish Peroxisome Proliferator-activated Receptor gamma (PPARg) (AID 2283833);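 further: actives increase reporter signal over DMSO so AC50 reflects activation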
# Procedure, shortened: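 HepG2 cells transiently transfected with GAL4-UAS reporter units expressing a zebrafish PPARg–GAL4 chimera; compound exposure 24 h. Reporter mRNA quantified by RT-PCR with fluorescent labelling and capillary electrophoresis; gain of signal fitted relative to DMSO baseline.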
# [8] = test system: turtle Thyroid Hormone Receptor, alpha (TRa), gene 101949057; assay: ATG_trTRa_XSP2: Attagene TRANS-FACTORIAL Multi-Species (XSP1) HepG2 Assay for turtle Thyroid Hormone Receptor, alpha (TRa) (AID 2283834);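 further: hits raise reporter mRNA over the DMSO baseline so AC50 marks activators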
# Procedure, shortened: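 HepG2 cells transiently transfected with multiplexed GAL4-UAS reporter units expressing chimeric NR-Gal4 proteins were dosed for 24 hours. Reporter mRNA was quantified by RT-PCR with 6-FAM labelling and capillary electrophoresis, gain of signal scored against DMSO.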
# [9] = ATG_M_61_XSP2: Attagene TRANS-FACTORIAL Multi-Species (XSP2) HepG2 Assay for M61 Transcription Factor (Internal Marker) (AID 2283835; active means hit-call score of the fitted dose curve at least 0.9, where 1 is the maximum; inactive means score below 0.9;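 further: reporter mRNA of an internal background marker read by RT-PCR and capillary electrophoresis; active means a rise in signal above the DMSO baseline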)
# Procedure, shortened: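 Signal was mRNA induction detected as fluorescence after RT-PCR and capillary electrophoresis, analysed in the gain direction with DMSO as baseline. HepG2 cells transiently carrying reporter constructs received chemicals for 24 h.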
# [10] = biological target: zebrafish Thyroid Hormone Receptor beta (TRb), thrb (gene 30607) (UniProt Q9PVE4); assay: ATG_zfTRb_XSP2: Attagene TRANS-FACTORIAL Multi-Species (XSP1) HepG2 Assay for zebrafish Thyroid Hormone Receptor beta (TRb) (AID 2283836)
# Procedure, shortened: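 Reporter transcripts measured by RT-PCR, 6-FAM labelling, HpaI digestion and capillary electrophoresis after 24 h chemical exposure. Human HepG2 cells carry an exogenous zebrafish TRb-GAL4 chimera; medium included 3 nM 6-alpha-fluorotestosterone plus 1.5 nM norgestrel.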
# [11] = biological target: human Thyroid hormone Receptor alpha (TRa), THRA (gene 7067) (UniProt P10827); assay: ATG_hTRa_XSP2: Attagene TRANS-FACTORIAL Multi-Species (XSP2) HepG2 Assay for human Thyroid hormone Receptor alpha (TRa) (AID 2283838)
# Procedure, shortened: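 Reporter transcripts were read by RT-PCR with fluorescent primer extension, HpaI digestion and capillary electrophoresis. These came from HepG2 cells carrying multiplexed TRa-Gal4 TRANS constructs, harvested 24 hours after dosing. The medium also held 6-alpha-fluorotestosterone (3 nM) and norgestrel (1.5 nM), and increases were fitted against DMSO.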
# [12] = biological target: frog Thyroid hormone Receptor alpha (TRa), thra-a (gene 397942) (UniProt P15204); assay: ATG_frTRa_XSP2: Attagene TRANS-FACTORIAL Multi-Species (XSP2) HepG2 Assay for frog Thyroid hormone Receptor alpha (TRa) (AID 2283839)
# Procedure, shortened: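 HepG2 cells transiently transfected with multiplexed GAL4-UAS reporter units expressing chimeric frog TRα-Gal4; reporter mRNA read 24 h after dosing by RT-PCR, FAM-labelled primer extension, HpaI digest and capillary electrophoresis. Gain of signal fitted versus DMSO.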
# [13] = biological target: human Thyroid hormone Receptor beta (TRb), THRB (gene 7068) (UniProt P10828); assay: ATG_hTRb_XSP2: Attagene TRANS-FACTORIAL Multi-Species (XSP2) HepG2 Assay for human Thyroid hormone Receptor beta (TRb) (AID 2283840);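 further: actives raise reporter mRNA so potency reflects agonist-like gain of signal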
# Procedure, shortened: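 HepG2 cells were transiently transfected with GAL4-UAS multiplexed reporter units expressing chimeric NR-Gal4 proteins, dosed 24 h; reporter mRNA was quantified by RT-PCR, fluorescent labeling, HpaI digestion and capillary electrophoresis, fitted for gain of signal versus DMSO.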
# [14] = CPHEA_Stoker_NIS_Cytotoxicity: Cytotoxicity Assessment for CPHEA's Radioactive Iodide Uptake (RAIU) Assay for Sodium/Iodide Symporter (NIS) Inhibition, Stoker and Laws Labs (AID 2283897);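 on AC50: active means loss of ATP signal versus DMSO meaning cytotoxicity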
# Procedure, shortened: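 hNIS-HEK293T-EPA cells, human NIS expressed in HEK293T, treated 2 h with chemicals (0.001–100 uM, 0.5% final DMSO). ATP content read by CellTiter-Glo luminescence; loss of signal analysed relative to DMSO.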
# [15] = CEETOX_H295R_11DCORT_noMTC: CeeTox H295R High-throughput Steroidogenesis Assay for 11-Deoxycortisol (11DCORT), maximum tolerated concentration (MTC) filtered results only (AID 2283911; active means hit-call score of the fitted dose curve at least 0.9, where 1 is the maximum; inactive means score below 0.9); conditions: actives raise or lower the signal
# Procedure, shortened: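 HPLC-MS/MS read-out of 11-deoxycortisol after MTBE extraction of H295R medium. Cells: forskolin 10 uM pre-stimulation 48 h, chemical 48 h, 0.1% DMSO final. Bidirectional fit vs DMSO baseline; no MTC filtering.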
# [16] = CEETOX_H295R_OHPREG_noMTC: CeeTox H295R High-throughput Steroidogenesis Assay for OH-Pregnenolone (OHPREG), maximum tolerated concentration (MTC) filtered results only (AID 2283912; active means hit-call score of the fitted dose curve at least 0.9, where 1 is the maximum; inactive means score below 0.9); conditions: actives raise or lower the signal
# Procedure, shortened: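 Readout is HPLC-MS/MS quantification of 17alpha-hydroxypregnenolone released by forskolin-stimulated H295R cells over 48 h of chemical exposure, DMSO as baseline.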
# [17] = CEETOX_H295R_OHPROG_noMTC: CeeTox H295R High-throughput Steroidogenesis Assay for OH-Progesterone (OHPROG), maximum tolerated concentration (MTC) filtered results only (AID 2283914; active means hit-call score of the fitted dose curve at least 0.9, where 1 is the maximum; inactive means score below 0.9); conditions: actives raise or lower the signal
# Procedure, shortened: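 Analysis uses all tested concentrations, without maximum-tolerated-concentration screening by MTT. H295R cells, forskolin-primed (10 uM, 48 h), receive chemical for 48 h; hormone in medium measured by HPLC-MS/MS, with bidirectional curve fitting against DMSO.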
# [18] = CEETOX_H295R_ANDR_noMTC: CeeTox H295R High-throughput Steroidogenesis Assay for Androstenedione (ANDR), maximum tolerated concentration (MTC) filtered results only (AID 2283915; active means hit-call score of the fitted dose curve at least 0.9, where 1 is the maximum; inactive means score below 0.9); conditions: actives raise or lower the signal
# Procedure, shortened: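 Androstenedione secreted into medium was measured by LC-MS/MS after MTBE extraction. Human adrenal H295R cells received 10 uM forskolin for 48 h before 48 h chemical exposure (0.1% DMSO). Gain or loss fitted against DMSO, including concentrations above the MTT-derived MTC.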
# [19] = CEETOX_H295R_CORTISOL_noMTC: CeeTox H295R High-throughput Steroidogenesis Assay for Cortisol, maximum tolerated concentration (MTC) filtered results only (AID 2283916; active means hit-call score of the fitted dose curve at least 0.9, where 1 is the maximum; inactive means score below 0.9); conditions: actives raise or lower the signal
# Procedure, shortened: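 H295R adrenal cells were pre-stimulated 48 h with 10 uM forskolin, then exposed 48 h to test chemical in 0.1% DMSO. Medium cortisol was measured by MTBE extraction and HPLC-MS/MS; bidirectional fit versus DMSO, concentrations not MTC-filtered.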
# Chain of human Thyroid hormone Receptor alpha (TRa), THRA (gene 7067) (P10827 whole entry, looked up, the tested form may be a part): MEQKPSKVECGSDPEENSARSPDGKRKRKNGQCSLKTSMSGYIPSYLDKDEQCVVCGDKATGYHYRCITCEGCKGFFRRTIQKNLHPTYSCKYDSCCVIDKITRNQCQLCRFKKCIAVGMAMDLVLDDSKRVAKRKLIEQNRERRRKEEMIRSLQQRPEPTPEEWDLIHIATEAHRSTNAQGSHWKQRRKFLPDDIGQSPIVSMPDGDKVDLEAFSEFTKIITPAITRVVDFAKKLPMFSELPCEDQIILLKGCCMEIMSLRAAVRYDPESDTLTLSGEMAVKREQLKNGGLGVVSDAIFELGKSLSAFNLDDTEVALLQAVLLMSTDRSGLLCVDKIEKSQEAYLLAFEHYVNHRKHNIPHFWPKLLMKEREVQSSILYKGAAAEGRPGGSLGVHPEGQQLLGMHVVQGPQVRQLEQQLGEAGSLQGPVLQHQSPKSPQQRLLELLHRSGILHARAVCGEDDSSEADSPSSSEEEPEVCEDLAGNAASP
# Chain of zebrafish Thyroid Hormone Receptor beta (TRb), thrb (gene 30607) (Q9PVE4 whole entry, looked up, the tested form may be a part): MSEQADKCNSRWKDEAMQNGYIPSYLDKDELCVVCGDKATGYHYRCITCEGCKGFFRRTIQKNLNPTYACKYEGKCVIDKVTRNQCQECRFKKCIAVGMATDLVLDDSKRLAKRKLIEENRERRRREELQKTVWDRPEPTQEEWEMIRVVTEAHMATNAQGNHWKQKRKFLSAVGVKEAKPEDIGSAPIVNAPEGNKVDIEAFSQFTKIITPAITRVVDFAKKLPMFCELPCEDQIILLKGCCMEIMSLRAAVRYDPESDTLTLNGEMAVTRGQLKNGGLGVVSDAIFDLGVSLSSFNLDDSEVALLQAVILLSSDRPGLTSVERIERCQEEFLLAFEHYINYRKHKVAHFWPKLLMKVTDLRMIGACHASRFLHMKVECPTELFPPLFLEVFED
# Chain of mouse Peroxisome Proliferator-activated Receptor gamma (PPARg), Pparg (gene 19016) (P37238 whole entry, looked up, the tested form may be a part): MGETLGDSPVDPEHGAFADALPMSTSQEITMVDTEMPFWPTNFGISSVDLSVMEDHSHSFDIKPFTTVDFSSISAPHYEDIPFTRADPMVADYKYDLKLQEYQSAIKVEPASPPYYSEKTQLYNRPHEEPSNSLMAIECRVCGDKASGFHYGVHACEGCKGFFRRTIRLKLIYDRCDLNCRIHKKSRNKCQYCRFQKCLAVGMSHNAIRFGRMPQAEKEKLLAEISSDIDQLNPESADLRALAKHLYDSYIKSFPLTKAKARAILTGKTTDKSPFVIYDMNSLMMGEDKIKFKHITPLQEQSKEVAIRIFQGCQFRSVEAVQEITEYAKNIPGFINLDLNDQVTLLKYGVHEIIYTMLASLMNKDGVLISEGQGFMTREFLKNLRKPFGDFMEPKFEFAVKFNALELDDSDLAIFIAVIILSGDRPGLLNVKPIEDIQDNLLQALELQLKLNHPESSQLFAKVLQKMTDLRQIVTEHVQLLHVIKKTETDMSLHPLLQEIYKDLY
# Chain of Peroxisome proliferator-activated receptor gamma (Homo sapiens) (P37231 whole entry, looked up, the tested form may be a part): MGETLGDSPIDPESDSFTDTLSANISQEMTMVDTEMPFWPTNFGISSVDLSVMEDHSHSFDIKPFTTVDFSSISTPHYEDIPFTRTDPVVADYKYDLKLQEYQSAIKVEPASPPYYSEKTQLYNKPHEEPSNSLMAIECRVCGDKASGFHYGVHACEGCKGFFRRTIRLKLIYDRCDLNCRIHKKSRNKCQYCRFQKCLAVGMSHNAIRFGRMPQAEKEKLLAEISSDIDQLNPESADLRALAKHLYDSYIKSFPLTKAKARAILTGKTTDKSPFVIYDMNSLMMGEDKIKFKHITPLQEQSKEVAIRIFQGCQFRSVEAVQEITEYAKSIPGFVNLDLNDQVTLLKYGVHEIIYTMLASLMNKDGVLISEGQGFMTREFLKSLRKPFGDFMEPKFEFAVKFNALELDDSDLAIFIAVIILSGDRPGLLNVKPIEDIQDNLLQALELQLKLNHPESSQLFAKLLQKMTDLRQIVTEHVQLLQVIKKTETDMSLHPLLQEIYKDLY
# Chain of zebrafish Thyroid Hormone Receptor alpha (TRa), thraa (gene 30670) (Q98867 whole entry, looked up, the tested form may be a part): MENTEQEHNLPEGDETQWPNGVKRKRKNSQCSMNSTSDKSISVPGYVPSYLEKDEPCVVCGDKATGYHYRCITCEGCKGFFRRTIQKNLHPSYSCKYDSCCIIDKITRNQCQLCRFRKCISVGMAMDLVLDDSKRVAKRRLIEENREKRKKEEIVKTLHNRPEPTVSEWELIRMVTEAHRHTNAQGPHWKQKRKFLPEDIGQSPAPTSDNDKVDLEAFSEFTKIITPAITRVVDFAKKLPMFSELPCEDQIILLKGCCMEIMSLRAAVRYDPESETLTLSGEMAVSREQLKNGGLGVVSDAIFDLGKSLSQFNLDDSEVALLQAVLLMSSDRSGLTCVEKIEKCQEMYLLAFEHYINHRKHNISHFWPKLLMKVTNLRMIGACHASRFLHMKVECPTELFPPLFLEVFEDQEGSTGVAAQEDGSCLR
# Chain of Nuclear receptor subfamily 1 group I member 2 (Mus musculus) (O54915 whole entry, looked up, the tested form may be a part): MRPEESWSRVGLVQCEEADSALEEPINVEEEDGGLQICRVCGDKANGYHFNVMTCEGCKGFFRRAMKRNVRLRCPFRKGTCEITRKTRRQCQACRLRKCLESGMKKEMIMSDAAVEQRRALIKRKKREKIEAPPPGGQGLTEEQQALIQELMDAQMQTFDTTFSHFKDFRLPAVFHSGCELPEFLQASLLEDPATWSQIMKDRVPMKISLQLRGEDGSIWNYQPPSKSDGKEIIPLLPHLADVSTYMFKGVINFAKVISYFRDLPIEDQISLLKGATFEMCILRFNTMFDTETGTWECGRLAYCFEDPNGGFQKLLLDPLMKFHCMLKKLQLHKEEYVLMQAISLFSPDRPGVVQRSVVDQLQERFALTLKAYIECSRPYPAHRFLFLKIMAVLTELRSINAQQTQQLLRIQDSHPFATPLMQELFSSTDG
# Chain of frog Thyroid hormone Receptor alpha (TRa), thra-a (gene 397942) (P15204 whole entry, looked up, the tested form may be a part): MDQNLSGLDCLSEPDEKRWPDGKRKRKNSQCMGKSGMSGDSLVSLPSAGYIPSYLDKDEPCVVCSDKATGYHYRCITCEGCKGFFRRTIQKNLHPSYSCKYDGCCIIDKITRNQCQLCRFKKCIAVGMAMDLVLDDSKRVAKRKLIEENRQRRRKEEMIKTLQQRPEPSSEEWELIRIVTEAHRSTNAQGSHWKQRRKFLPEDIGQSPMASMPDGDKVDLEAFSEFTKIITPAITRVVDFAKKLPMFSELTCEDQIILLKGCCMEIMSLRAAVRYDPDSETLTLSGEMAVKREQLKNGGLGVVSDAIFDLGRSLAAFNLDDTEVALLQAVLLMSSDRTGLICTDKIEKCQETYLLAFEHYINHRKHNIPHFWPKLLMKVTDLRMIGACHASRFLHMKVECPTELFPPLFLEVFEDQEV
# Chain of human Thyroid hormone Receptor beta (TRb), THRB (gene 7068) (P10828 whole entry, looked up, the tested form may be a part): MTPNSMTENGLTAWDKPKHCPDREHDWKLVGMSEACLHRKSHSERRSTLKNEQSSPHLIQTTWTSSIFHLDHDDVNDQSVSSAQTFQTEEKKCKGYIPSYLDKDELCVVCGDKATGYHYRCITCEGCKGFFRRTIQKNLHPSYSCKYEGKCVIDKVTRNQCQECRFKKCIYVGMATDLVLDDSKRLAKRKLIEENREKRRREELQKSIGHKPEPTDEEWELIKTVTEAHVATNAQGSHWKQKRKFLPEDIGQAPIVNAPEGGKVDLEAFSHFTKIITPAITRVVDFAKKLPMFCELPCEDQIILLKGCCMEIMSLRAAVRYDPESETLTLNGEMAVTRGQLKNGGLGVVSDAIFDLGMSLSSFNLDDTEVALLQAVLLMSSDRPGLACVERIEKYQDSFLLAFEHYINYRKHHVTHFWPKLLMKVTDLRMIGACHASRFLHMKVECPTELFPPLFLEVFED
structure (smiles),measurement,setting,value
OCC(F)(F)C(F)(F)C(F)(F)C(F)(F)C(F)(F)C(F)F,outcome,[1],inactive
O=C(OCCOCCOCCOC(=O)c1ccccc1)c1ccccc1,outcome,[2],inactive
same,AC50,[3],46.3 µM (active)
same,outcome,[3],inactive
same,AC50,[4],58.5 µM (active)
same,outcome,[4],inactive
same,AC50,[5],22.8 µM (active)
same,outcome,[6],inactive
same,outcome,[7],inactive
same,outcome,[8],inactive
same,outcome,[9],inactive
same,outcome,[10],inactive
same,outcome,[11],inactive
same,outcome,[12],inactive
same,outcome,[13],inactive
same,outcome,[1],inactive
same,outcome,[14],inactive
O=C(CC(=O)C(F)(F)C(F)(F)F)C(F)(F)F,AC50,[1],9.92 µM (active)
C=C(C)C(=O)OCC(F)(F)C(F)(F)C(F)(F)C(F)(F)C(F)(F)C(F)(F)C(F)(F)F,outcome,[1],inactive
FC(F)(F)C(F)(F)C(F)(F)C(F)(F)C(F)(F)CCI,AC50,[1],13.3 µM (active)
FC(F)(F)C(F)(F)C(F)(F)N(C(F)(F)C(F)(F)C(F)(F)F)C(F)(F)C(F)(F)C(F)(F)F,outcome,[1],inactive
CCCCCCOC(=O)c1ccccc1O,outcome,[1],inactive
same,outcome,[14],inactive
O=C(O)C(F)(F)C(F)(F)C(F)(F)C(F)(F)C(F)(F)C(F)(F)C(F)(F)C(F)(F)C(F)(F)C(F)(F)C(F)(F)C(F)(F)F,outcome,[1],inactive
CC(Cc1ccc(O)c(O)c1)C(C)Cc1ccc(O)c(O)c1 (centres undefined),AC50,[14],84 µM (active)
CCCCCCCOC(=O)c1ccccc1C(=O)OCCCCCCC,outcome,[15],inactive
same,outcome,[16],inactive
same,outcome,[17],inactive
same,outcome,[18],inactive
same,outcome,[19],inactive
COC(=O)C1CCC(C(=O)OC)CC1 (centres undefined),outcome,[16],inactive
same,outcome,[17],inactive
C=CC(=O)OCC(F)(F)C(F)(F)C(F)(F)C(F)(F)COC(=O)C=C,outcome,[1],inactive
O=C(O)C(F)(F)C(F)(F)C(F)(F)C(F)(F)C(F)(F)C(F)(F)C(F)(F)C(F)(F)C(F)(F)C(F)(F)C(F)(F)C(F)(F)C(F)(F)F,outcome,[1],inactive
C(=C(c1ccccc1)c1ccccc1)c1ccccc1,AC50,[2],0.0253 µM (active)
same,outcome,[3],inactive
same,outcome,[4],inactive
same,outcome,[5],inactive
same,outcome,[7],inactive
same,outcome,[8],inactive
same,outcome,[9],inactive
same,outcome,[10],inactive
same,outcome,[11],inactive
same,outcome,[12],inactive
same,outcome,[13],inactive
same,outcome,[1],inactive
same,outcome,[14],inactive
OCCCC(F)(F)C(F)(F)C(F)(F)C(F)(F)C(F)(F)C(F)(F)C(F)(F)F,outcome,[1],inactive
O=C(O)C(F)(F)C(F)(F)C(F)(F)C(F)(F)C(F)(F)C(F)(F)C(F)(F)C(F)(F)C(F)(F)C(F)F,AC50,[1],21.7 µM (active)
